# Test results published in PubChem BioAssay (NCATS).
# Results filed as inconclusive are left out. Where a call stands in place of a potency, no number is given. Active and inactive are the calls of the source. The call rests on the fitted dose curve; in most records, active means well fitted curve in the direction sought with a large enough effect; inconclusive means small, poorly fitted or top-dose-only effect, or another doubt; inactive means no such curve, though single readings can be large; an effect the other way counts as inactive or inconclusive. Residues, ends and D or L forms follow the SMILES beside them. *: point of attachment. Cbz = O=C(OCc1ccccc1)*
# How the values were obtained:
# [1] = biological target: Voltage-gated inwardly rectifying potassium channel KCNH2 (Homo sapiens) (UniProt Q12809); experiment: qHTS Assay for Small Molecule Inhibitors of the Human hERG Channel Activity (AID 588834);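 further: lower thallium flux fluorescence means stronger hERG block; nearly all actives have a fitted effect of over 50% in size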; further: potency means the concentration at half of the fitted maximal effect
# Summary of the method: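 hERG block measured as reduced thallium-dye (FluxOR) fluorescence after stimulation buffer addition, read over 2 min. Cells were hERG-BacMam-transduced U2OS exposed to compound ~10 min […]; concentration-response fitted with Hill equation for AC50.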
# [2] = biological target: Glutaminase kidney isoform, mitochondrial (Homo sapiens) (UniProt O94925); experiment: qHTS for Inhibitors of Glutaminase (GLS): LOPAC Validation (AID 624146); further: nearly all actives have a fitted effect of over 60% in size; further: potency means the concentration at half of the fitted maximal effect
# Summary of the method: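 Two-point fluorescence kinetic (t0, 30 min RT) for hKGA; glutamate detected via glutamate oxidase–HRP–Amplex Red. Substrate: 1 mM L-glutamine solution; buffer 45 mM KH2PO4, pH 8.2.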
# [3] = qHTS of Trypanosoma Brucei Inhibitors: LOPAC Validation (AID 624147)
# Summary of the method: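 Screened from lowest to highest concentration, compounds were pinned into TbPYK/substrate mixtures, and ADP (130 uM final) was added. Plates sat at room temperature for 45 min prior to Kinase-Glo Plus detection by luminescence.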
# [4] = biological target: Glucagon-like peptide 1 receptor (Homo sapiens) (UniProt P43220); experiment: qHTS of GLP-1 Receptor Agonists: LOPAC Validation (AID 624148);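 further: luminescence from a luciferase reporter switched on by cAMP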; further: potency means the concentration at half of the fitted maximal effect
# Summary of the method: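 Agonism scored as increased luciferase luminescence driven by cAMP in HEK293 clones carrying GLP-1R. Cells settled 12 hours, received compound for 4-6 hr at 37 deg C, 5% CO2, and were read after 12 min detection reagent at RT.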
# [5] = qHTS of Nrf2 Activators: LOPAC Validation (AID 624149); further: potency means the concentration at half of the fitted maximal effect
# Summary of the method: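 Luciferase signal from ARE activation, read with Steady-Glo after 30 min at room temperature. Compounds were pin-transferred onto AREc32_Fluc cells (1000/well, OPTI-MEM/5% FBS, seeded overnight) and left 24 hr at 37 deg C.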
# [6] = HTS Assay for Allosteric Antagonists of the Human D2 Dopamine Receptor: Hit Validation in HTRF (AID 624455); further: potency means the concentration at half of the fitted maximal effect;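 further: stable D1 dopamine receptor cell line scored for blocking the D1 response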
# Summary of the method: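 Inhibition of the D1-mediated response was measured by HTRF. Cells used were a line stably expressing the D1 dopamine receptor.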
# Sequence of Voltage-gated inwardly rectifying potassium channel KCNH2 (Homo sapiens) (Q12809 whole entry, looked up): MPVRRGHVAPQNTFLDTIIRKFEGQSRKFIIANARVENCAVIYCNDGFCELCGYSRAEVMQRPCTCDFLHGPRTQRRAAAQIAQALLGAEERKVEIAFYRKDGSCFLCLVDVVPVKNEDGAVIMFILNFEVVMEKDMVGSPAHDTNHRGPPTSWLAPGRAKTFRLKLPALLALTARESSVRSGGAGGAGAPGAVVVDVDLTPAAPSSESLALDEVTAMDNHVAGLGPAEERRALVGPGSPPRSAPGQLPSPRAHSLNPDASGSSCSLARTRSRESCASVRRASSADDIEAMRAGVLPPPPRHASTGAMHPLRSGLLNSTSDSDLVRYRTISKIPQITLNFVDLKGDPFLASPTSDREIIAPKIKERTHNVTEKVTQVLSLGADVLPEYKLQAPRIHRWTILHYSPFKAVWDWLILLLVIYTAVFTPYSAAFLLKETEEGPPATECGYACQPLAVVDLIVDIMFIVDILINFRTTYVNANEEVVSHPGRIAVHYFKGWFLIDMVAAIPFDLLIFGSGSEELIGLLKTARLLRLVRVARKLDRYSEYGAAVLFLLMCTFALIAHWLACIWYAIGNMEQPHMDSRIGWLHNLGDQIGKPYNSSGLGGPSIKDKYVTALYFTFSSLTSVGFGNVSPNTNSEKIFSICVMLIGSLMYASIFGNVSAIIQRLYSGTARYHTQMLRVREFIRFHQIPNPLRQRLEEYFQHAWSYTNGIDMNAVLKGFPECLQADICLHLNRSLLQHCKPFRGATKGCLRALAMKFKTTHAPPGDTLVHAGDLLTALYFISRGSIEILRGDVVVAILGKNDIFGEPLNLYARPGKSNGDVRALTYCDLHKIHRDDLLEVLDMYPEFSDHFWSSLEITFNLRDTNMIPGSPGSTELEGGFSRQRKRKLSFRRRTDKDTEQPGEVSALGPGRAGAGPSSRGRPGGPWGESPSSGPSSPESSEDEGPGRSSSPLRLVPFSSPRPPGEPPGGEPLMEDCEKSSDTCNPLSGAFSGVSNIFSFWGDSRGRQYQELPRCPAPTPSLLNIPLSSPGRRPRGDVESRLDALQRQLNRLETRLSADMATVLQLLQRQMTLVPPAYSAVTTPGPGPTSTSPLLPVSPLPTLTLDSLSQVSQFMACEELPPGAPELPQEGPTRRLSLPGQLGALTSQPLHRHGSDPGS
# Sequence of Glucagon-like peptide 1 receptor (Homo sapiens) (P43220 whole entry, looked up): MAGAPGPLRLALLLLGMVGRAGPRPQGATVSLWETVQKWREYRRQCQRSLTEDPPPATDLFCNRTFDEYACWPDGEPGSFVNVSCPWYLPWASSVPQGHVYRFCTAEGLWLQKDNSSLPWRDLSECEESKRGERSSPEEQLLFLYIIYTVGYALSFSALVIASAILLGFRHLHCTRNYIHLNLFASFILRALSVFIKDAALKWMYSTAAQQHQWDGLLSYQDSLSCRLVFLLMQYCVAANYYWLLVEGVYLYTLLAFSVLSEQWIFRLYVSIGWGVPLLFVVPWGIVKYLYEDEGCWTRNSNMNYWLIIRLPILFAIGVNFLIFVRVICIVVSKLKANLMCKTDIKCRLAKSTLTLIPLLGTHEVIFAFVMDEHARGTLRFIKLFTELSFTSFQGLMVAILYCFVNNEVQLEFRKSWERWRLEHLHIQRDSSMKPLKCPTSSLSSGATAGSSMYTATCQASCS
# Sequence of Glutaminase kidney isoform, mitochondrial (Homo sapiens) (O94925 whole entry, looked up, canonical isoform): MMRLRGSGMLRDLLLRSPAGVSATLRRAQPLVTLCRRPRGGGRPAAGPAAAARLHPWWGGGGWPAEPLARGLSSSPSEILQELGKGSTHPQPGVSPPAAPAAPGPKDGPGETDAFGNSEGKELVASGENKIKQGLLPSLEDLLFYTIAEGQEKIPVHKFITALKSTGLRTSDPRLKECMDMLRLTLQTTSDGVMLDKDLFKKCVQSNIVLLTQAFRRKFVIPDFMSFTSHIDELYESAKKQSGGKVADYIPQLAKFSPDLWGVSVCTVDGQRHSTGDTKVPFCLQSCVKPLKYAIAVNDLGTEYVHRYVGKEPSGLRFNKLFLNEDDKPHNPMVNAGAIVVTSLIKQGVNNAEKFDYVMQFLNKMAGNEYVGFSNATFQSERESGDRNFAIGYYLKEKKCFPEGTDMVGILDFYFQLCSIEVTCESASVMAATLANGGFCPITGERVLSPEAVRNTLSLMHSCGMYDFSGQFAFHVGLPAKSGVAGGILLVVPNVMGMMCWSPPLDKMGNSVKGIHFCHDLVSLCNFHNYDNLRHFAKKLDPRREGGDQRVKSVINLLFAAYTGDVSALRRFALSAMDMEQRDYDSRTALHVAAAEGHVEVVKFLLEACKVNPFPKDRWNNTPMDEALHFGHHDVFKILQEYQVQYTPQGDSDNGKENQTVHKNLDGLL
Structure (SMILES),Potency [1],Potency [2],Potency [3],Potency [4],Potency [5],Potency [6]
O=C1OC(=O)C2C3CCC(O3)C12 (stereo not drawn),inactive,inactive,inactive,inactive,inactive,inactive
C=CC[C@H](N)C(=O)O,inactive,inactive,inactive,inactive,inactive,
O=c1cc(O)cc(/C=C/c2ccc(O)c(O)c2)o1,inactive,1.12 µM (active),inactive,inactive,inactive,inactive
CCC(=O)N1CCN(C(=O)c2ccccc2)CC1,inactive,inactive,inactive,inactive,inactive,inactive
CC(C)[C@H](NC(=O)OCc1ccccc1)C(=O)N[C@H](C=O)Cc1ccccc1 (Cbz-Val-Phe-aldehyde),inactive,inactive,inactive,inactive,inactive,
CC(=O)O[C@H]1CC2(C)[C@@H](C[C@@H](O)[C@H]3[C@@]4(C)CC[C@@H](O)[C@@H](C)[C@@H]4CC[C@@]32C)C1=C(CCC=C(C)C)C(=O)O (stereo partly drawn),inactive,inactive,inactive,inactive,inactive,inactive
Nc1nc2ccc(Cl)cc2c2nc(-c3ccco3)nn12,inactive,inactive,inactive,inactive,1.46 µM (active),inactive
NCC(O)(CS(=O)(=O)O)c1ccc(Cl)cc1 (stereo not drawn),inactive,inactive,inactive,inactive,inactive,inactive
COc1ccccc1N1CCN(CCCNc2c(C)c(=O)n(C)c(=O)n2C)CC1,inactive,inactive,inactive,inactive,inactive,inactive
CC(=O)/C(C)=N/O,inactive,inactive,inactive,inactive,inactive,
C=C1C(=O)O[C@@H]2[C@H]3O[C@]3(C)CCC=C(C)CC[C@@H]12,inactive,inactive,inactive,inactive,inactive,inactive
CCCCCC(O)CCCC(=O)O (stereo not drawn),inactive,inactive,inactive,inactive,inactive,inactive
CCC1(O)CC2CN(CCc3c([nH]c4ccccc34)[C@@](C(=O)OC)(c3cc4c(cc3OC)N(C=O)C3[C@]45CCN4CC=C[C@@](CC)([C@@H](OC(C)=O)[C@]3(O)C(=O)OC)[C@H]45)C2)C1 (stereo partly drawn),inactive,7.08 µM (active),inactive,inactive,inactive,inactive
CNCCNS(=O)(=O)c1cccc2cnccc12,inactive,inactive,inactive,inactive,inactive,inactive
COC1(C2=NCCN2)COc2ccccc2O1 (stereo not drawn),inactive,inactive,inactive,inactive,inactive,inactive
O=C(O)C1CN(CCCP(=O)(O)O)CCN1 (stereo not drawn),inactive,inactive,inactive,inactive,inactive,inactive
[N-]=[N+]=Nc1ccc(C(=O)CSC[C@H](NC(=O)CC[C@H](N)C(=O)O)C(=O)NCC(=O)O)cc1,inactive,inactive,inactive,inactive,inactive,inactive
NCCCNCCCCNCCCN,inactive,inactive,inactive,inactive,inactive,4.61 µM (active)
Nc1ccc2c3c(cccc13)C(=O)NC2=O,5.01 µM (active),inactive,inactive,inactive,inactive,inactive
Nc1ccc(N2C(=O)c3ccccc3C2=O)c(Cl)c1,inactive,inactive,inactive,inactive,inactive,inactive
CN[C@H](CC(=O)O)C(=O)O,inactive,inactive,inactive,inactive,inactive,inactive

Structure (SMILES),Potency [1],Potency [2],Potency [3],Potency [4],Potency [5],Potency [6]
Nc1ccc(-c2nc3ccc(-c4nc5ccc(N)cc5[nH]4)cc3[nH]2)cc1,inactive,5.01 µM (active),inactive,inactive,inactive,inactive
N[C@H](C(=O)O)[C@H]1C[C@@H]1C(=O)O,inactive,inactive,inactive,inactive,inactive,inactive
COC(=O)C(N)Cc1ccc(Cl)cc1 (stereo not drawn),inactive,inactive,inactive,inactive,inactive,inactive
N=C(N)SCCN,inactive,inactive,inactive,inactive,inactive,inactive
C#CCn1c(=O)c2c(ncn2C)n(C)c1=O,inactive,inactive,inactive,inactive,inactive,inactive
NC(=Nc1ccccc1)NC(=O)c1nc(Cl)c(N)nc1N,14.1 µM (active),inactive,inactive,inactive,inactive,inactive
OC[C@H]1O[C@@H](n2cnc3cncnc32)[C@H](O)[C@@H]1O,inactive,inactive,inactive,inactive,inactive,inactive
NC(N)=NC(N)=Nc1ccccc1,inactive,inactive,inactive,inactive,inactive,inactive
NC(=O)c1cc[n+](CC2=C(C(=O)O)N3C(=O)[C@@H](NC(=O)[C@@H](c4ccccc4)S(=O)(=O)[O-])[C@H]3SC2)cc1,inactive,inactive,inactive,inactive,inactive,inactive
NCCS(=O)O,inactive,inactive,inactive,inactive,inactive,inactive
O=c1onc2cnc3ccccc3n12,inactive,7.08 µM (active),inactive,inactive,inactive,inactive
OC[C@H]1NC[C@@H](O)[C@@H]1O,inactive,inactive,inactive,inactive,inactive,inactive
O=C1NC(=O)c2cc(Nc3ccccc3)c(Nc3ccccc3)cc21,12.6 µM (active),2.51 µM (active),inactive,inactive,inactive,inactive
CC(C)(C)c1cc(/C=C(\C#N)C(N)=S)cc(C(C)(C)C)c1O,11.2 µM (active),4.47 µM (active),inactive,inactive,inactive,inactive
CC[N+](CC)(CC)CC(=O)Nc1c(C)cccc1C,inactive,inactive,inactive,inactive,inactive,inactive
CCCn1c(=O)c2[nH]c(C3CCCC3)nc2n(CCC)c1=O,inactive,inactive,inactive,inactive,inactive,inactive
Cc1nc(N=Nc2ccc(C(=O)O)cc2)c(COP(=O)(O)O)c(C=O)c1O,inactive,inactive,inactive,inactive,inactive,inactive
CCCC[C@@]1(C2CCCC2)Cc2cc(OCC(=O)O)c(Cl)c(Cl)c2C1=O,inactive,inactive,inactive,inactive,inactive,inactive
Cn1c(=O)[nH]c2ncn(C)c2c1=O,inactive,inactive,inactive,inactive,inactive,inactive
N#Cc1cc2nc(O)c(O)nc2cc1[N+](=O)[O-],inactive,inactive,inactive,inactive,inactive,inactive
Cc1cccc(C(=O)NCN2CCN(c3ccccc3C#N)CC2)c1,inactive,inactive,inactive,inactive,inactive,inactive

Structure (SMILES),Potency [1],Potency [2],Potency [3],Potency [4],Potency [5],Potency [6]
O=[N+]([O-])c1cccc2c(Br)[nH]nc12,inactive,inactive,inactive,inactive,inactive,inactive
O=C(O)/C=C/c1cnc[nH]1,inactive,inactive,inactive,inactive,inactive,inactive
CC(N)=O,inactive,inactive,inactive,inactive,inactive,inactive
C=C(C)C1CC=C(C(=O)O)CC1 (stereo not drawn),inactive,inactive,inactive,inactive,inactive,inactive
COc1ccc(CCN(C)CCc2ccc(OC)c(OC)c2)cc1OC,6.31 µM (active),inactive,inactive,inactive,inactive,inactive
NCCCCN,inactive,inactive,inactive,inactive,inactive,inactive
CC(C)(C)NCC(O)COc1cccc2[nH]c(=O)[nH]c12 (stereo not drawn),inactive,inactive,inactive,inactive,inactive,inactive
N[C@@H](CCCC(=O)O)C(=O)O,inactive,inactive,inactive,inactive,inactive,inactive
CCCCOC(=O)NS(=O)(=O)c1sc(CC(C)C)cc1-c1ccc(Cn2c(CC)nc3c(C)cc(C)nc32)cc1,14.1 µM (active),inactive,inactive,inactive,inactive,inactive
CC1C(=O)N(C)C(=O)c2nc[nH]c21 (stereo not drawn),inactive,inactive,inactive,inactive,inactive,inactive
CCCn1c(=O)c2[nH]c(-c3ccc(S(=O)(=O)O)cc3)nc2n(CCC)c1=O,inactive,inactive,inactive,inactive,inactive,inactive
COc1ccc2c(c1)CCC1C2CC[C@@]2(C)C1CC[C@@H]2NCCCCCCN1C(=O)C=CC1=O (stereo partly drawn),inactive,inactive,inactive,inactive,inactive,inactive
C=CC1(C)CC(=O)C2(O)C(C)(O1)C(OC(C)=O)C(O)C1C(C)(C)CCC(O)C12C (stereo not drawn),inactive,inactive,inactive,1.03 µM (active),inactive,0.517 µM (active)
Cc1nc(N=Nc2ccc(S(=O)(=O)O)cc2S(=O)(=O)O)c(COP(=O)(O)O)c(C=O)c1O,inactive,inactive,inactive,inactive,inactive,inactive
C[N+](C)(C)CC=O,inactive,inactive,inactive,inactive,inactive,inactive
CCCCS(=N)(=O)CC[C@H](N)C(=O)O (stereo partly drawn),inactive,inactive,inactive,inactive,inactive,inactive
O=C(O)c1cc2cc(F)ccc2[nH]1,inactive,inactive,inactive,inactive,inactive,inactive
CCN1C(=O)C=CC1=O,inactive,inactive,inactive,inactive,inactive,inactive
Nc1ncnc2c1ncn2C1CCCC1,inactive,inactive,inactive,inactive,inactive,inactive
